This is a sample that favours compounds with a hit; in the whole collection about 6.8% have one here.
Pf Dd2 inh: P. falciparum Dd2 growth inhibition; SYBR Green, 72 h; stronger effect = lower value; activity change, % at 10 µM; actives 2.3% (n = 94,000); in the data active = activity change below about -80%; inconclusive = no clear call, values can overlap the other calls
C diff growth: C. difficile growth inhibition | Clostridium difficile clinical isolate growth, OD600, 24 h; stronger effect = lower value | growth activity, negative = inhibition, % at 16 µg/mL (by protocol) | actives 0.25% (n = 86,000) | AID 1259249;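 active = mean growth activity at or below -80% and every replicate also at or below -80%; inconclusive = mean at or below -80% but some replicate above -80%; inactive = mean growth activity above -80%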
Tcruzi prolif: T. cruzi proliferation inhibition; T. cruzi beta-gal in NIH3T3, GalScreen luminescence, 90 h; inhibition, % at 8.34 µM; actives 5.9% (n = 77,000);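 active = mean inhibition above about 93%, with at least 55% of replicates each passing it, limit read from the data, passing the limit was not always enough; inconclusive = only one of those two conditions holds; inactive = neither condition holds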
Hits are given with their value; – = inactive; ? = inconclusive; · = no result shown; ! = not active in a repeat.

SMILES | Pf Dd2 inh | C diff growth | Tcruzi prolif
COc1cccc(-c2ccc3c(c2)[C@@H]2[C@@H](CCN2C(=O)C2CCCCC2)[C@H](CO)N3)c1 | -89 | – | ·
CCCN(C)C[C@H]1Oc2ncc(C#Cc3ccc(OC)cc3)cc2C(=O)N([C@@H](C)CO)C[C@H]1C | -86.9 | – | ·
COc1ccc2c3c([nH]c2c1)[C@H](CO)N(Cc1cccc(Cl)c1)CC31CN(C(C)=O)C1 | -83 | – | ·
COc1ccccc1NC(=O)N1CCCCN2[C@H](CO)[C@H](c3ccc(C#Cc4ccccc4)cc3)[C@@H]2C1 | ? | – | –
CCCNC(=O)C[C@H]1CC[C@@H]2[C@H](COC[C@H](O)CN2C(=O)Nc2ccc(Cl)c(Cl)c2)O1 | – | -101! | –
COc1cccc(S(=O)(=O)N[C@H]2CC[C@H](CCNC(=O)Nc3cc(F)ccc3F)O[C@@H]2CO)c1 | – | – | –
COc1cccc(CN2CCC3(CC2)CN(C(=O)C2CC2)[C@H](CO)c2c3c3ccc(OC)cc3n2C)c1 | -84.9 | – | ·
C[C@@H]1CN([C@H](C)CO)C(=O)c2cc(NS(=O)(=O)c3cccs3)ccc2O[C@H]1CN(C)Cc1ccc(C(=O)Nc2ccccc2N)cc1 | – | · | –
C[C@H](CO)N1C[C@H](C)[C@@H](CN(C)C(=O)C2CCCCC2)OCCCC[C@H](C)Oc2ccc(NS(=O)(=O)c3ccc(Cl)cc3)cc2C1=O | – | – | –
COc1ccccc1S(=O)(=O)N(C)C[C@@H]1OCc2ccccc2-c2c(n(C)c3ccccc23)C(=O)N([C@@H](C)CO)C[C@@H]1C | -93 | – | –
CCCN(C)C[C@H]1OCCCC[C@@H](C)Oc2ccc(NC(=O)C3CCCCC3)cc2C(=O)N([C@H](C)CO)C[C@@H]1C | – | – | –
C[C@@H]1CN([C@H](C)CO)C(=O)c2cccc(NC(=O)c3cnccn3)c2O[C@@H]1CN(C)CC1CC1 | – | – | –
O=C(C[C@H]1C=C[C@@H](NC(=O)NC2CCCCC2)[C@H](CO)O1)NCc1ccccc1 | – | · | –
CO[C@H]1CN(C)C(=O)c2ccc(NS(=O)(=O)c3c(C)noc3C)cc2OC[C@@H](C)NC[C@H]1C | – | · | –
C[C@H](CO)N1C[C@H](C)[C@H](CN(C)Cc2ccc(C(=O)Nc3ccccc3N)cc2)Oc2ccc(NC(=O)C3CCCCC3)cc2CC1=O | -84 | – | –
CCC(=O)N1C[C@@H]2[C@H](c3ccccc31)[C@@H](CO)N2C(=O)CC1CC1 | – | – | –
COc1ccc(CN(C)C[C@@H]2Oc3ccc(NS(=O)(=O)c4ccc(Cl)cc4)cc3CC(=O)N([C@@H](C)CO)C[C@@H]2C)cc1 | – | – | –
C[C@H](CO)N1C[C@H](C)[C@@H](CN(C)Cc2ccc(C(=O)Nc3ccccc3N)cc2)Oc2ccc(NC(=O)C3CCCCC3)cc2CC1=O | -85 | – | –
C[C@H]1CN([C@@H](C)CO)C(=O)Cc2cc(NC(=O)CCN3CCOCC3)ccc2O[C@@H]1CN(C)C(=O)Nc1ccc2c(c1)OCO2 | – | – | –
C[C@H]1CN([C@@H](C)CO)S(=O)(=O)c2ccc(C3=CCCC3)cc2O[C@@H]1CN(C)C(=O)C1CCC1 | – | – | –
CCCNC(=O)[C@@H]1[C@@H](CO)[C@@H]2Cn3c(cccc3=O)[C@@H]2N1CC1CCCCC1 | – | – | –
C[C@H](NC(=O)C[C@H]1CC[C@H]2[C@@H](COC[C@H](O)CN2Cc2cc(F)ccc2F)O1)c1ccccc1 | – | – | –
C[C@@H]1CN([C@@H](C)CO)S(=O)(=O)c2ccc(C#Cc3ccccc3F)cc2O[C@H]1CN(C)C(=O)Cc1ccncc1 | – | – | ·
Cc1ccc(S(=O)(=O)N(C)C[C@H]2OCCCC[C@H](C)Oc3ccc(NC(=O)CCC(F)(F)F)cc3C(=O)N([C@H](C)CO)C[C@H]2C)cc1 | – | · | ·
COc1ccccc1CNC(=O)C[C@H]1C[C@H]2c3cc(NC(=O)Cc4ccncc4)ccc3O[C@H]2[C@@H](CO)O1 | -81.9 | – | –
Cc1noc(C)c1S(=O)(=O)Nc1ccc2c(c1)C(=O)N([C@@H](C)CO)C[C@@H](C)[C@H](CN(C)C(=O)Nc1ccc(C(F)(F)F)cc1)OCCCC[C@@H](C)O2 | – | – | –
CCC(=O)Nc1ccc2c(c1)OC[C@H](C)N(C(=O)CC)C[C@H](C)[C@@H](OC)CN(C)C2=O | – | – | ·

From PubChem BioAssay
